Experimental data: article PMC7826789 (International Journal of Molecular Sciences, 2021)

Tests used:
Conditions in all cases: Compound Concentration (nM):1000
NEK3 = test system: NEK3
NEK4 = test system: NEK4
NEK5 = test system: NEK5
NEK6 = test system: NEK6
NEK7 = test system: NEK7
NEK9 = test system: NEK9
NIK = test system: T1, NIK
T1 construct: gene MAP3K14

NIM1 = test system: T2, NIM1
T2 construct: gene MGC42105

NLK = test system: NLK
OSR1 = test system: T3, OSR1
T3 construct: gene OXSR1
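Also: KINOMEscan scanMAX binding as percent activity remaining versus control; lower means stronger binding.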

SMILES	Percent Control (NEK3) [%]	Percent Control (NEK4) [%]	Percent Control (NEK5) [%]	Percent Control (NEK6) [%]	Percent Control (NEK7) [%]	Percent Control (NEK9) [%]	Percent Control (NIK) [%]	Percent Control (NIM1) [%]	Percent Control (NLK) [%]	Percent Control (OSR1) [%]
COC(=O)Nc1nc2ccc(Oc3ccc(NC(=O)Nc4cc(C(F)(F)F)ccc4F)cc3)cc2s1.Cl [GW693917A]	87	83	76	100	100	50	80	79	95	100
Cl.O=S1CCN(Cc2ccc(-c3ccc4ncnc(Nc5ccc(OCc6ccccc6)c(F)c5)c4c3)o2)CC1 [GW576924A]	100	100	100	100	100	100	100	100	100	100
Nc1ncnc2occ(-c3ccc(NC(=O)Nc4cc(C(F)(F)F)ccc4F)cc3)c12 [GW770249X]	98	71	82	100	100	38	100	100	100	100
CCc1ccc(Oc2nccc(-c3c(-c4ccc(F)cc4)ncn3C3CCNCC3)n2)cc1 [SB-242719]	100	96	100	100	100	100	100	83	25	100
COc1ccccc1-c1cc(/C=C2\C(=O)Nc3ncc(Br)cc32)cc(Br)c1O [GW442130X]	100	100	100	100	100	100	100	100	100	77
COc1ccc(COc2ccc(Cc3cnc(N)nc3N)cc2OC)cc1 [GW632580X]	97	77	100	95	77	85	94	86	100	100
COc1cc(N2CCN(C(C)C)CC2)ccc1Nc1nc(Nc2ccc(F)cc2C(=O)NC[C@@H](O)CO)c2cc[nH]c2n1 [GSK1392956A]	100	100	83	100	100	100	100	96	100	89
CN(C)CCNC(=O)Nc1ccc(N(C)c2ccnc(Nc3ccc(CS(C)(=O)=O)cc3)n2)cc1.Cl [GW830900A]	63	100	91	96	93	96	88	88	82	100
CCS(=O)(=O)c1ccc(OC)c(Nc2ncc(-c3cccc(OC)c3)o2)c1 [GW580509X]	100	100	100	100	100	100	92	100	100	100
COc1cccc(-n2ncc3c(N/N=C/c4ccncc4)ncnc32)c1 [GW784752X]	86	100	100	100	92	90	100	86	91	99
NS(=O)(=O)c1ccc(N/N=C2\C(=O)Nc3ccc(C(=O)NCc4ccncc4)cc32)cc1 [GW300657X]	84	89	92	97	62	64	95	72	96	75
COc1ccc2c(-c3ccnc(Nc4cccc(OC(F)(F)F)c4)n3)cnn2n1 [GW810372X]	22	80	7.6	39	3.6	47	96	77	81	100
Cl.O=C(Nc1ccc(Oc2ccc3[nH]c(NC(=O)c4ccccc4)nc3c2)cc1)Nc1cc(C(F)(F)F)ccc1F [GW709042A]	98	83	95	92	100	20	100	88	95	100
COc1cc2ncnc(Nc3ccc4c(cnn4Cc4ccccc4)c3)c2cc1OC.Cl [GW282449A]	100	100	100	100	96	100	100	100	100	100
C/C(Nc1ccc(S(N)(=O)=O)cc1)=C1/C(=O)Nc2ccccc21 [GW335962X]	96	77	97	100	95	95	78	86	87	94
Cl.O=C(Nc1ccc(Oc2ccc3[nH]c(NC(=O)c4ccco4)nc3c2)cc1)Nc1cc(C(F)(F)F)ccc1F [GW683134A]	97	81	96	100	100	10	100	97	87	100
